Results filed as inconclusive are left out. The source made the active and inactive calls. Unless noted, the call rests on the fitted dose curve; in most records, active means well fitted curve in the direction sought with a large enough effect in the repeat runs; inconclusive means weak or mixed curves; inactive means no such curve, though single readings can be large; an effect the other way counts as inactive or inconclusive.
Legend:
[1] = A CellTox Green Cytotoxicity Assay to monitor cytotoxicity in HepG2 cells - 8 hour (AID 1224890); further: nearly all actives have a fitted effect of over 45% in size
Outline: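 Using 1536-well format, dye-containing HepG2 suspension was seeded, allowed 5 h at 37 C/5% CO2, dosed by pintool with compounds, positive and negative controls, and imaged for fluorescence across 40 h.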

[2] = qHTS assay to identify small molecule antagonists of the estrogen receptor alpha (ER-alpha) signaling pathway using the BG1 cell line in the presence of 0.1 nM 17-beta-estradiol - cell viability counter screen (AID 1259241); further: nearly all actives have a fitted effect of over 40% in size
Outline: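 The cell line endogenously expresses full-length ER-alpha and carries four EREs driving luciferase. Cells are cultured 5 days hormone-free, treated 22 hr with compounds and 0.1 nM estradiol, then viability is read by fluorescence.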

[3] = qHTS assay to identify small molecule antagonists of the androgen receptor (AR) signaling pathway using the MDA cell line in the presence of 0.5 nM R1881 - cell viability counter screen (AID 1259242); further: nearly all actives have a fitted effect of over 45% in size
Outline: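 Viability of MDA-kb2 cells was multiplexed with the luciferase AR readout; after 16 hr with compounds and R1881 at 0.5 nM final, CellTiter-Fluor fluorescence was recorded.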

[4] = molecular target: Estrogen receptor (Homo sapiens) (UniProt P03372); assay: qHTS assay to identify small molecule antagonists of the estrogen receptor alpha (ER-alpha) signaling pathway using the BG1 cell line in the presence of 0.1 nM 17-beta-estradiol (AID 1259244); further: nearly all actives have a fitted effect of over 50% in size; further: potency means the concentration at half of the fitted maximal effect
Outline: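 Estradiol at 0.1 nM (final) stimulates the endogenous ER-alpha of VM7Luc4E2 cells carrying an ERE-driven luciferase; compounds are co-incubated 22 h at 37C and luciferase output quantified by luminescence.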

[5] = qHTS assay to identify small molecule HDAC inhibitors (AID 1259364); further: potency means the concentration at half of the fitted maximal effect;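 further: wild-type HCT-116 cells with endogenous class I/II HDAC activity; nearly all actives have a fitted effect of over 45% in size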
Outline: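 Read-out: luminescence of HDAC-Glo I/II reagent, 30 min RT, reflecting class I/II deacetylase activity in whole HCT-116 cells pre-exposed 2 h to DMSO-dissolved compounds.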

[6] = qHTS assay to identify small molecule HDAC inhibitors - cell viability counter screen (AID 1259365); further: series mostly up to about 92 µM; nearly all actives have a fitted effect of over 50% in size
Outline: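 Viability readout: CellTiter-Glo luminescence. Wild-type HCT-116 cells, 2hr compound treatment following overnight attachment at 37 C.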

[7] = qHTS assay to identify small molecule agonists of the sonic hedgehog signaling (Shh) pathway - cell viability counter screen (AID 1259366); further: nearly all actives have a fitted effect of over 50% in size
Outline: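 Viability measured fluorometrically (CellTiter-Fluor, 1hr, 37C) in 3T3 Gli1-Luc reporter cells after 23hr compound exposure within a 24hr incubation at 37C/5% CO2.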

[8] = qHTS assay to identify small molecule antagonists of the sonic hedgehog signaling (Shh) pathway - cell viability counter screen (AID 1259367); further: nearly all actives have a fitted effect of over 55% in size
Outline: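 After a 4 hr settling period, 3T3 Gli1-Luc cells were treated with DMSO-dissolved chemicals and conditioned medium, kept 24 hr at 37C in 5% CO2, and assayed for viability by CellTiter-Fluor fluorescence following 1 hr reagent incubation.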

[9] = qHTS assay to identify small molecule phospholipidosis (PLD) inducers (AID 1259344; active means well fitted curve in the direction sought with a large enough effect; an effect the other way counts as inactive or inconclusive)
Outline: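 HepG2 cells grown on collagen I take up LipidTOX Red while exposed to compound for 24 h; after fixation they are imaged at 20x and pit metrics are extracted.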

Measured: Potency

Estrogen receptor (Homo sapiens), sequence (P03372 whole entry, looked up): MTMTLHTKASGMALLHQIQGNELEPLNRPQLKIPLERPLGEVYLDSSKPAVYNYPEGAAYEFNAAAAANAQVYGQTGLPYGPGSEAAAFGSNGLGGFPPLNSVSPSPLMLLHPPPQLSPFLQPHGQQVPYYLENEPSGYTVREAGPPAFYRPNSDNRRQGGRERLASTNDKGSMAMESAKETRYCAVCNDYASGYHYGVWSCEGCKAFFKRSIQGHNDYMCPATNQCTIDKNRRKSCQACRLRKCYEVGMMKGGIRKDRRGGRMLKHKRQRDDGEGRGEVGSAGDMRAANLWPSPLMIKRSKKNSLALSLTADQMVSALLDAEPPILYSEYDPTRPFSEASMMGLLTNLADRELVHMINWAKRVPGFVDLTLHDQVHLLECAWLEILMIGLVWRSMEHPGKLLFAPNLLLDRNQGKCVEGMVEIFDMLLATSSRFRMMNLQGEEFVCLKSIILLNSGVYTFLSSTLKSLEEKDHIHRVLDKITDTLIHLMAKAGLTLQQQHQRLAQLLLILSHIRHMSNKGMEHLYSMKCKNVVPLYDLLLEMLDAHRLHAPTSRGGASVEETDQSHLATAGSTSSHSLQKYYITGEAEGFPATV

O=S1OCCO1
not listed: [9]
inactive: all other assays above

CC(C)C(=O)O
not listed: [9]
inactive: all other assays above

COC(OC)(C(=O)c1ccccc1)c1ccccc1
not listed: [7] | [9]
inactive: all other assays above

Cc1oc(C)c(C(=O)Nc2ccccc2)c1C
active: [4] 24.3 µM | [5] 27.3 µM
not listed: [7] | [9]
inactive: all other assays above

c1ccc(COCc2ccccc2)cc1
not listed: [9]
inactive: all other assays above

CC1=CC(O)CC(C)(C)C1 (stereo not given)
not listed: [9]
inactive: all other assays above

Cc1nc2ccccc2s1
not listed: [9]
inactive: all other assays above

CCCCN(CCCC)CCCOC(=O)c1ccc(N)cc1
not listed: [4] | [8]
inactive: all other assays above

OCCSc1ccccc1
not listed: [9]
inactive: all other assays above

CCCCC(=O)O[C@]1(C(=O)CO)[C@@H](C)C[C@H]2[C@@H]3CCC4=CC(=O)C=C[C@]4(C)[C@@]3(F)[C@@H](O)C[C@@]21C
not listed: [9]
inactive: all other assays above

O=C(Nc1ccc([N+](=O)[O-])cc1)Nc1ccc([N+](=O)[O-])cc1
not listed: [4] | [7] | [8]
inactive: all other assays above

O=C(CS)OCCOC(=O)CS
active: [5] 8.63 µM
not listed: [4] | [9]
inactive: all other assays above
